Screening results from PubChem.
SMN2 splice enh – qHTS Assay for Enhancers of SMN2 Splice Variant Expression | HEK293 SMN2-luciferase splicing reporter, luminescence, 30-36 h | Potency, µM (series often up to 46.1 µM), inactives show at the top dose activity change, positive = activation, most hits filed as activators | 2.8% of 210,000 active; also: % of control where 0% means no effect; nearly all actives have a fitted effect of over 55% in size
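HEK293 cells carry an SMN2 […]–luciferase reporter in which exon 7 inclusion puts luciferase in frame. Cells were plated 10-12 h before compound addition, then incubated 30-36 h at 37C. ONE-Glo luminescence was read; sodium butyrate at 4.5 mM final served as control.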
ELG1 genotox – qHTS screen for small molecules that induce genotoxicity in human embryonic kidney (HEK293T) cells expressing luciferase-tagged ELG1; HEK293T ELG1-luciferase reporter, luminescence, 16 h; AID 504466, 2011; Potency, µM (doses to about 46 µM), without a hit: top-dose activity change, positive = activation, hits mostly activators; 1.3% of 330,000 active; also: % of control where 0% means no effect; nearly all actives have a fitted effect of over 60% in size
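ELG1-luciferase HEK293T cells, 2,000/well; compound pinned in; 16 hr, 37 °C, 5% CO2; ONE-Glo, 30 min RT; luminescence on CCD imager.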
FLuc modulator – qHTS profiling assay for firefly luciferase inhibitor/activator using purifed enzyme and Km concentrations of substrates (counterscreen for miR-21 project); purified FLuc, Km substrates, luminescence inhibition; Potency, µM (titrated, usually from 57.5 µM), for inactives: top-dose activity change, negative = inhibition, actives largely listed as inhibitors; 6.9% of 360,000 active; AID 588342, 2011;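 also: plate controls were vehicle for no effect and reference inhibitor for full effect; nearly all actives have a fitted effect of over 55% in size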
Target sequence (P08659 whole entry, looked up): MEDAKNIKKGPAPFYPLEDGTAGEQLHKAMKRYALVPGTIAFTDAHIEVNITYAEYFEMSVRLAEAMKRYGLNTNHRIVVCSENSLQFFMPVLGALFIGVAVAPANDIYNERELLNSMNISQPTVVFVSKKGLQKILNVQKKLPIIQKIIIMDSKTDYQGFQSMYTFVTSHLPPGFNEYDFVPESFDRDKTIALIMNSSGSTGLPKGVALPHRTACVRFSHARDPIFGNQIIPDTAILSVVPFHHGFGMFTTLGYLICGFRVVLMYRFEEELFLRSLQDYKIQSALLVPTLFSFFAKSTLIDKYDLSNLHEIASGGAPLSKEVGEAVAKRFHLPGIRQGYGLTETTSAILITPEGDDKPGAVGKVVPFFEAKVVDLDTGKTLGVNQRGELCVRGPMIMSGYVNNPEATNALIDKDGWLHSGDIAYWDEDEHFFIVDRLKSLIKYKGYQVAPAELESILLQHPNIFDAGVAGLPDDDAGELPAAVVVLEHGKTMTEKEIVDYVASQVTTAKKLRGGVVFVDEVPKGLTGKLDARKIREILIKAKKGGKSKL
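Purified P. pyralis luciferase, 10 nM final, with Km-level 10 uM D-luciferin and 10 uM ATP in 50 mM Tris acetate pH 7.5, 10 mM Mg acetate, 0.01% Tween-20, 0.05% BSA; 6-point qHTS titration about 60 µM downward; luminescence read.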
NPC1 promoter act – qHTS Assay for NPC1 Promoter Activators; Huh7 NPC1 promoter luciferase reporter, 24 h; Potency, µM (series often up to 9.22 µM), inactives show at the top dose activation, actives largely listed as activators; 2.4% of 320,000 active; also: % of control where 0% means no effect; nearly all actives have a fitted effect of over 60% in size
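Compounds in DMSO were transferred onto Huh7 NPC1-luciferase reporter cells pre-incubated 2 h; after 24 h at 37 °C, Amplite reagent was dispensed and luminescence recorded 10 min later.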
ELG1 repair inh – qHTS screen for small molecules that inhibit ELG1-dependent DNA repair in human embryonic kidney (HEK293T) cells expressing luciferase-tagged ELG1. HEK293T ELG1-luciferase reporter, luminescence, 16 h; DNA damage induced by 5-fluorouridine. Potency, µM (titrated, usually from 46.1 µM), for inactives: top-dose activity change, negative = inhibition, most hits filed as inhibitors. 2.3% of 330,000 active. AID 504467, 2011; also: % is scaled to controls: 0 for no effect and ±100 for the full control effect; nearly all actives have a fitted effect of over 55% in size
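Reporter activity after DNA damage by 5-fluorouridine is monitored. Compound-treated cells incubate 16 hr at 37 °C, then ONE-Glo is added for 30 min before luminescence reading.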
Rab9 prom act – qHTS Assay for Rab9 Promoter Activators. Huh7 Rab9 promoter-luciferase reporter, luminescence, 24 h. Potency, µM (series often up to 9.22 µM), without a hit: at the top dose activation, negative = inhibition, usual class: activators. 2.8% of 320,000 active. AID 485297, 2010; also: % of control where 0% means no effect; nearly all actives have a fitted effect of over 60% in size
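Quantitative HTS format; Huh7 Rab9-luciferase reporter cells (1500/well) receive compound 2 h post-plating, incubate 24 h at 37 °C, then get luciferase reagent for 10 min before luminescence reading.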
An asterisk follows results filed as active; [ ] = another dose, or the depositor's remark. Compounds with a hit are over-represented: about 9.2% of the library has one in this group of screens. Calls follow the shape of the dose curve; as a rule, active = well fitted curve in the direction sought with a large enough effect; inconclusive = small, poorly fitted or top-dose-only effect, or another doubt; inactive = no such curve, though single readings can be large; an effect the other way counts as inactive or inconclusive. Potency is read from the fitted curve at half-maximal effect.

Results for CC(C)c1ccc(NCCC(=O)c2cccs2)cc1 ?
SMN2 splice enh: 18.2%; ELG1 genotox: inconclusive; FLuc modulator: 12µM*; NPC1 promoter act: inconclusive; ELG1 repair inh: inconclusive; Rab9 prom act: inconclusive

How did Cc1ccc(-c2nnc(NC3CCCCC3)c3ccccc23)cc1S(=O)(=O)N1CCN(C)CC1 do in these assays?
SMN2 splice enh: 0.8%; ELG1 genotox: 1.2%; FLuc modulator: -4.5%; NPC1 promoter act: -0.5%; ELG1 repair inh: 23.1µM*; Rab9 prom act: 4.6%[1.84 µM]

How did COc1ccc(NC(=O)c2ccco2)cc1NC(=O)c1cccs1 do in these assays?
SMN2 splice enh: 4.47µM*; ELG1 genotox: 0.9%; FLuc modulator: -12.7%; NPC1 promoter act: -1.0%; ELG1 repair inh: -4.2%; Rab9 prom act: -6.1%

Results for O=C(CSc1nnc(-c2ccncc2)n1Cc1ccco1)N1c2ccccc2Sc2ccc(Cl)cc21 ?
SMN2 splice enh: -45.7%; ELG1 genotox: -4.6%; FLuc modulator: 2.4%; NPC1 promoter act: -12.5%; ELG1 repair inh: 23.1µM*; Rab9 prom act: -4.7%

How did O=C(COc1ccccc1)Nc1cccc(-c2nnc(-c3ccccc3)o2)c1 do in these assays?
SMN2 splice enh: inconclusive; ELG1 genotox: -8.5%; FLuc modulator: 12µM*; NPC1 promoter act: inconclusive; ELG1 repair inh: -13.5%; Rab9 prom act: 28.2%

How did Cc1ccc2nc(-c3ccc(O)c(O)c3)cn2c1 do in these assays?
ELG1 genotox: inconclusive; FLuc modulator: 3.38µM*; NPC1 promoter act: inconclusive; ELG1 repair inh: inconclusive; Rab9 prom act: 7.6%

Results for COc1ccc2[nH]c(C(=O)N/N=C/c3ccc(OC)c(O)c3)cc2c1 ?
ELG1 genotox: 11.3%; FLuc modulator: 5.36µM*; NPC1 promoter act: -15.0%; ELG1 repair inh: inconclusive; Rab9 prom act: -11.3%

Results for Cc1ccc2nc(-c3ccccc3C)oc(=O)c2c1 ?
ELG1 genotox: 0.4%; FLuc modulator: 6.01µM*; NPC1 promoter act: -1.8%; ELG1 repair inh: 3.6%; Rab9 prom act: 1.1%

How did CCOC(=O)c1ccc(N=c2scc(C)n2CC)cc1 do in these assays?
SMN2 splice enh: 25.1µM*; ELG1 genotox: inconclusive; FLuc modulator: 10.7µM*; NPC1 promoter act: inconclusive; ELG1 repair inh: inconclusive; Rab9 prom act: 2µM*

Results for CCOc1ccc2nc(SCC(=O)N3CCN(C(=O)c4ccco4)CC3)sc2c1 ?
SMN2 splice enh: -14.3%; ELG1 genotox: -9.4%; FLuc modulator: 16.9µM*; NPC1 promoter act: -0.3%; ELG1 repair inh: inconclusive; Rab9 prom act: -5.6%

What do the screens show for `C/C(=N\NC(=O)c1ccc2c(c1)OCCO2)c1ccccc1`?
ELG1 genotox: 0.326µM*; FLuc modulator: 0.379µM*; NPC1 promoter act: inconclusive; ELG1 repair inh: inconclusive; Rab9 prom act: 2.9%

Results for C/C(=N\NC(=O)C1CC1)c1ccc2c(c1)OCCO2 ?
SMN2 splice enh: 53.7%; ELG1 genotox: 15.2%; FLuc modulator: -12.2%; NPC1 promoter act: 9.0%; ELG1 repair inh: inconclusive; Rab9 prom act: -32.3%

How did CC(C)(C)c1nc2ccc(NS(=O)(=O)c3ccc(F)c(F)c3F)cc2[nH]1 do in these assays?
ELG1 genotox: -0.4%; FLuc modulator: 2.6%; NPC1 promoter act: -1.9%; ELG1 repair inh: -4.3%; Rab9 prom act: 0.2%

How did COc1cccc(NC(=O)c2c(C)nn(-c3ccccc3)c2Cl)c1 do in these assays?
ELG1 genotox: 0.5%; FLuc modulator: 16.9µM*; NPC1 promoter act: 17.8%; ELG1 repair inh: inconclusive; Rab9 prom act: inconclusive
